In the library only some 6.1% were active in any assay of this set; here they are far more common.
D1 agonist: activates the human D1 dopamine receptor; 360,000 compounds, 1% hits; HEK293 T-REx D1 cells, calcium flux, agonist mode; P21728; AID 504660; activation, % at 2 µM; in the data active = activation above about 30%; note: 0% is about no effect
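Inducible HEK293 T-REx D1 cells, force-coupled to calcium signalling, were plated at 4000 cells/well with tetracycline and held overnight at 30 C. After no-wash calcium dye loading, compound-evoked calcium rise over 180 s flagged agonists.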
D1 PAM: potentiators of human D1 dopamine receptor; P21728; HEK293 TREx D1 cells, calcium flux, dopamine EC20 potentiation; potentiation, % at 10 µM; 360,000 compounds, 0.036% hits; in the data active = potentiation above about 30%; note: 0% is about no effect
ERG-DNA inh: ERG Ets/DNA interaction inhibition; Potency, µM (titrated, usually from 76.9 µM), without a hit: at the highest dose FP activity, negative = inhibition, usual class: inhibitors; 370,000 compounds, 0.028% hits; P11308; fluorescence polarization, His-ERG Ets domain / labelled DNA; active = well fitted inhibition curve with a large enough effect in the polarisation, with a control signal flat; inconclusive = small, poorly fitted or top-dose-only effect, or effect the other way, or a change in a side signal; inactive = no such curve, though single readings can be large or run the other way; the % refers to the polarisation;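 note: polarization taken with two DNA probes labelled with fluorescein and Texas red; potency is the fitted concentration of half-maximal effect; % of control where 0% means no effect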
Target sequence (P11308 whole entry, looked up, the tested form may be a part): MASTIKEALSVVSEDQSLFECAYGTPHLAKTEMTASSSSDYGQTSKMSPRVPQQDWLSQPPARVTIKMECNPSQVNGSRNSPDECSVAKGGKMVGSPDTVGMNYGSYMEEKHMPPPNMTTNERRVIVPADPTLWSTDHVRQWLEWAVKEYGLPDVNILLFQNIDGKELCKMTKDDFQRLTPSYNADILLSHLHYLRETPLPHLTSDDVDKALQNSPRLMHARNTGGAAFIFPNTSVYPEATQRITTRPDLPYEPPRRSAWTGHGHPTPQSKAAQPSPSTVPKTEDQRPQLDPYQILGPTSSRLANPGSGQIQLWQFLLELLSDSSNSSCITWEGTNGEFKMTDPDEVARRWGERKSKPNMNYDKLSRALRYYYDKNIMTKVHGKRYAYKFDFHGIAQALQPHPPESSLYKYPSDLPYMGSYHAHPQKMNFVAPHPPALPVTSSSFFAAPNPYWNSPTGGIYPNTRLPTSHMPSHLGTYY
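His-tagged ERG Ets domain (1 uM in the protein solution; 300mM KCl, 50mM Tris-HCl, 1mM EDTA, 1mM DTT, pH 7.5) received compound, then a probe mix of 5 nM fluorescein-DNA and 100nM Texas-615-DNA. Fluorescence polarization was read for both dyes.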
D3 ag: D3 dopamine receptor (human) agonism. D3R DiscoveRx beta-arrestin cells, luminescence, 90 min. 410,000 compounds, 0.58% hits. max activation, %. P35462; in the data active = max activation above about 30%; note: 0% is about no effect
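Cells at 1500/well, incubated overnight, then treated with pinned compounds (dopamine as control) for 90 min at 37 degrees C. DiscoveRx reagent added for 30 - 60 minutes at room temperature; luminescence read.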
DRD3 antagonist: blocks the human D3 dopamine receptor | D3R cells, DiscoveRx beta-arrestin luminescence, antagonist mode; active compounds read low | max response, negative = inhibition, % | AID 652054 | 360,000 compounds, 2.5% hits; in the data active = max response below about -50%; inconclusive = no clear call, values can overlap the other calls; note: % is set by controls: 0 for no effect and ±100 for the full control effect
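Cells plated overnight at 1500 cells/well, then exposed to library compounds with dopamine controls for 90 minutes at 37 degrees C. DiscoveRx reagent added for 30–60 minutes at room temperature; luminescence read, quantitative HTS format.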
D1 antagonist: human D1 dopamine receptor antagonism | HEK293 TREx D1 cells, calcium flux, dopamine EC80; active compounds read low | activity change, negative = inhibition, % at 10 µM | 360,000 compounds, 3.2% hits; in the data active = activity change below about -30%; note: % is set by controls: 0 for no effect and ±100 for the full control effect
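Kinetic fluorescence of a calcium dye serves as the read-out. D1-expressing Hek293 Trex cells, induced overnight at 30 C, are exposed to compound for 180 s before an EC80 dopamine addition, then read 180 s further.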
Active calls of the source: *.

What do the screens show for `CCOC(=O)Nc1ccc(NCc2ccc(F)cc2)nc1N`?
D1 agonist: 47*; D1 PAM: -4; ERG-DNA inh: 17%; D3 ag: 4; DRD3 antagonist: -6; D1 antagonist: -16

Results for Oc1ccccc1/C=N/n1c(COc2ccccc2)n[nH]c1=S ?
D1 agonist: 1; D1 PAM: -5; ERG-DNA inh: 28µM*; D3 ag: 1; DRD3 antagonist: -17; D1 antagonist: -18

Results for O=C1NC[C@@H](c2ccccc2)OC(=O)[C@@H](Cc2ccc(F)cc2)CC/C=C/C[C@H]1CC(=O)N(CCO)Cc1ccccc1 ?
ERG-DNA inh: -2%; D3 ag: -3; DRD3 antagonist: 16

How did CC(C)(C)c1cc2cccnc2n1Cc1cccc(Cl)c1 do in these assays?
D1 agonist: 27; D1 PAM: -9; ERG-DNA inh: 1%; D3 ag: -7; DRD3 antagonist: 0; D1 antagonist: -31*

What do the screens show for `CCOc1ccc(NS(=O)(=O)c2ccc(NC(=S)NC(=O)C(C)C)cc2)cc1`?
D1 agonist: 32*; D1 PAM: -4; ERG-DNA inh: -12%; D3 ag: -5; DRD3 antagonist: -21; D1 antagonist: 10

Results for CN(c1ccc(OCC(=O)OCc2nnc(-c3ccccc3)o2)cc1)S(=O)(=O)c1ccc(Cl)cc1 ?
D1 agonist: 29; D1 PAM: -13; ERG-DNA inh: 12%; D3 ag: -4; DRD3 antagonist: 10; D1 antagonist: -10

Results for Cc1ccc(S(=O)(=O)N2CCN(c3nc(CN4CCCC4)nc4sc(C)c(C)c34)CC2)cc1 ?
D1 agonist: 0; D1 PAM: 5; ERG-DNA inh: 0%; D3 ag: -12; DRD3 antagonist: -15; D1 antagonist: -35*

Results for CCc1ccc(S(=O)(=O)c2nnn3c2nc(N2CCOCC2)c2ccccc23)cc1 ?
D1 agonist: 2; D1 PAM: -3; ERG-DNA inh: 0%; D3 ag: 6; DRD3 antagonist: -3; D1 antagonist: -1

Results for COC(=O)C1=C(Cn2cnc3ccccc32)NC(=O)NC1c1cc(C)ccc1C (stereo not given) ?
D1 agonist: 1; D1 PAM: -3; ERG-DNA inh: inconclusive; D3 ag: 40*; DRD3 antagonist: 59; D1 antagonist: -19

Results for COc1ccc(CNC(=O)CCc2c(C)c3cc4c(C)c(C)oc4cc3oc2=O)cc1 ?
D1 agonist: 0; D1 PAM: -1; ERG-DNA inh: -1%; D3 ag: 5; D1 antagonist: -36*

Results for COc1cccc(NC(=O)NCC2CCN(Cc3ccc(F)cc3)CC2)c1 ?
D1 agonist: 7; D1 PAM: -6; ERG-DNA inh: -5%; D3 ag: -6; DRD3 antagonist: inconclusive; D1 antagonist: 13

How did CC(C)COC(=O)CCNc1n[nH]c(=O)[nH]c1=O do in these assays?
D1 agonist: 3; D1 PAM: -2; ERG-DNA inh: -5%; D3 ag: 8; DRD3 antagonist: 5; D1 antagonist: -7

Results for O=Cc1ccc(Oc2nc(Cl)ncc2F)cc1 ?
D1 agonist: 3; D1 PAM: -4; ERG-DNA inh: 10%; D3 ag: -17; DRD3 antagonist: -4; D1 antagonist: 1

Results for Cc1c(C(=O)NCC(C)(C)N2CCOCC2)oc2ccccc12 ?
D1 agonist: 0; D1 PAM: -11; ERG-DNA inh: -28%; D3 ag: -3; DRD3 antagonist: 1; D1 antagonist: 17

How did O=C(Nc1ccon1)c1cc(-c2ccccc2)nc2ccccc12 do in these assays?
D1 agonist: 0; D1 PAM: -7; ERG-DNA inh: -3%; D3 ag: 7; DRD3 antagonist: 1; D1 antagonist: -32*

What do the screens show for `COc1cc(OC)cc(-c2nnc(SCC(=O)c3ccc([N+](=O)[O-])cc3)o2)c1`?
D1 agonist: 1; D1 PAM: -3; ERG-DNA inh: -3%; D3 ag: 0; D1 antagonist: -7

How did CC(=O)c1cccc(NC(=O)C(C)OC(=O)Cc2n[nH]c(=O)c3ccccc23)c1 (stereo not given) do in these assays?
D1 agonist: 0; D1 PAM: -9; ERG-DNA inh: -1%; D3 ag: 3; DRD3 antagonist: 2; D1 antagonist: -34*

What do the screens show for `CC1CC(C)CN(C(=O)Cn2c(=O)n(CCCC(=O)NCc3ccco3)c(=O)c3sccc32)C1` (stereo not given)?
D1 agonist: 5; ERG-DNA inh: 2%; D3 ag: -11; DRD3 antagonist: -8; D1 antagonist: 1

Results for O=C(CCN1C(=O)S/C(=C\c2ccccc2)C1=O)N1CCOCC1 ?
ERG-DNA inh: -1%; D3 ag: -3; DRD3 antagonist: 48

What do the screens show for `O=C(C1=C(c2ccccc2)C(=O)c2ccccc2C1=O)c1ccccc1`?
D1 agonist: 1; D1 PAM: 8; ERG-DNA inh: -2%; D3 ag: -27; DRD3 antagonist: -95*; D1 antagonist: 9

How did CCc1nc2ccccc2n1CC(=O)N1CCN(S(=O)(=O)c2cccc(C(F)(F)F)c2)CC1 do in these assays?
D1 agonist: -1; D1 PAM: -6; ERG-DNA inh: -2%; D3 ag: 6; DRD3 antagonist: 5; D1 antagonist: -7

How did Cc1ccc(N2CCN(CC(O)COc3ccc([N+](=O)[O-])cc3)CC2)cc1 (stereo not given) do in these assays?
D1 agonist: 6; D1 PAM: -4; ERG-DNA inh: -5%; D3 ag: -8; DRD3 antagonist: 1; D1 antagonist: -28

Results for O=C(Nc1ccc(OC(F)(F)F)cc1)c1n[nH]c(Cn2cncn2)n1 ?
D1 agonist: 4; D1 PAM: -3; ERG-DNA inh: -2%; D3 ag: 3; DRD3 antagonist: 9; D1 antagonist: -15

Results for CC(=O)Nc1sc(/C(C#N)=C\c2cccc(Cl)c2)nc1-c1ccc(C)cc1 ?
D1 agonist: 244*; D1 PAM: -6; ERG-DNA inh: 2%; D3 ag: -6; DRD3 antagonist: 2; D1 antagonist: -45*

What do the screens show for `COC(=O)c1ccccc1C(=O)N1CCCC(C(=O)c2cc(F)ccc2F)C1` (stereo not given)?
D1 agonist: 12; D1 PAM: 0; ERG-DNA inh: -4%; D3 ag: 5; DRD3 antagonist: 10; D1 antagonist: -3

How did CCCOc1ccc(N2C(=O)CC(N3CCC(O)(c4cccc(C(F)(F)F)c4)CC3)C2=O)cc1 (stereo not given) do in these assays?
D1 agonist: 2; D1 PAM: 1; ERG-DNA inh: 3%; D3 ag: 9; DRD3 antagonist: 18; D1 antagonist: -32*

Bioassay records deposited in PubChem BioAssay by National Center for Advancing Translational Sciences (NCATS).
